Records with an inconclusive call do not appear. Calls of active or inactive are those of the source. Calls come from the whole dose curve; as a rule, active = well fitted curve in the direction sought with a large enough effect; inconclusive = small, poorly fitted or top-dose-only effect, or another doubt; inactive = no such curve, though single readings can be large; an effect the other way counts as inactive or inconclusive.
Legend:
[1] = qHTS of pediatric cancer cell lines to identify multiple opportunities for drug repurposing: Primary screen for control Hh wild type fibroblast cells (AID 1347106); details: Hh wild-type fibroblast viability, CellTiter-Glo luminescence, 48 h; series mostly up to 46 µM;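 note: % is set by controls: 0 for no effect and ±100 for the full control effect; a drop in luminescence marks cytotoxicity and a rise apparent proliferation; nearly all actives have a fitted effect of over 55% in size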
In short: (§1)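 Cells (500-1,000/well) in growth media were settled 5 h at 37 degrees C, then given compounds for 48 h. Viability was read as CellTiter-Glo luminescence. Primary runs used MIPE at 11 points (0.78 nM-46 µM) and NPC at 8 points (0.59 nM-46 µM); follow-ups used 11 points.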

[2] = qHTS of pediatric cancer cell lines to identify multiple opportunities for drug repurposing: Primary screen for Rh30 cells (AID 1347107); details: Rh30 rhabdomyosarcoma viability, CellTiter-Glo luminescence, 48 h; series mostly up to 46 µM; note: % is set by controls: 0 for no effect and ±100 for the full control effect; nearly all actives have a fitted effect of over 75% in size
In short: as §1

[3] = qHTS of pediatric cancer cell lines to identify multiple opportunities for drug repurposing: Primary screen for Rh41 cells (AID 1347108); details: Rh41 rhabdomyosarcoma viability, CellTiter-Glo luminescence, 48 h; series mostly up to 46 µM;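 note: luminescence drop marks cytotoxic hits; nearly all actives have a fitted effect of over 70% in size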
In short: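 500-1,000 cells/well; 5 h pre-incubation 37 °C/5% CO2; compound pinned; 48 h; CellTiter-Glo, 15 min RT; luminescence. MIPE 11-pt from 0.78 nM, NPC 8-pt from 0.59 nM final. Bortezomib 2.3 µM final as positive control.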

O=C(O)CCc1nc2ccccc2[nH]1
inactive: Potency [1] | Potency [2] | Potency [3]

O=C(NCCc1c[nH]c2ccccc12)c1cccnc1
inactive: Potency [1] | Potency [2] | Potency [3]

C=C1c2cccc(O)c2C(O)=C2C(=O)[C@]3(O)C(O)=C(C(N)=O)C(=O)[C@@H](N(C)C)[C@@H]3[C@@H](O)[C@H]12
inactive: Potency [1] | Potency [2] | Potency [3]

CN(C)CCOC(c1ccc(Cl)cc1)c1ccccn1 (configuration not stated)
inactive: Potency [1] | Potency [2] | Potency [3]

COc1cc([C@H]2Oc3cc([C@H]4Oc5cc(O)cc(O)c5C(=O)[C@@H]4O)ccc3O[C@@H]2CO)ccc1O
inactive: Potency [1] | Potency [2] | Potency [3]

CCCCNc1ccc(C(=O)OCCOCCOCCOCCOCCOCCOCCOCCOCCOC)cc1
inactive: Potency [1] | Potency [2] | Potency [3]

NC(=S)N/N=C/c1cccnc1
inactive: Potency [1] | Potency [2] | Potency [3]

C[C@H]1[C@H]2CC[C@H]3[C@@H]4CC=C5C[C@@H](N(C)C)CC[C@]5(C)[C@H]4CC[C@]23CN1C
inactive: Potency [1] | Potency [2] | Potency [3]

C=C[C@H]1CN2CC[C@H]1C[C@@H]2[C@@H](O)c1ccnc2ccc(OC)cc12
inactive: Potency [1] | Potency [2] | Potency [3]

CCOC(=O)c1ccc(N)cc1
inactive: Potency [1] | Potency [2] | Potency [3]

C[N+]12CCC(CC1)C(OC(=O)C(O)(c1ccccc1)c1ccccc1)C2 (configuration not stated)
inactive: Potency [1] | Potency [2] | Potency [3]

OCc1ccccn1
inactive: Potency [1] | Potency [2] | Potency [3]

O=C(NC1CCN(CCc2c[nH]c3ccccc23)CC1)c1ccccc1
inactive: Potency [1] | Potency [2] | Potency [3]

CCCCN=C(N)N=C(N)N
inactive: Potency [1] | Potency [2] | Potency [3]

O=C1C(O)=C(O)C(=O)C(O)=C1O
inactive: Potency [1] | Potency [2] | Potency [3]

CC(C)[N+](C)(C)CC(O)COc1cccc2ccccc12 (configuration not stated)
inactive: Potency [1] | Potency [2] | Potency [3]

CCCCCCCCCCCCSCCOCCO
inactive: Potency [1] | Potency [2] | Potency [3]

Nc1ccc(C(=O)NCC(=O)O)cc1
inactive: Potency [1] | Potency [2] | Potency [3]

CC(=O)NC(=O)c1ccccc1O
inactive: Potency [1] | Potency [2] | Potency [3]

Cc1cccc(C)c1NC(=O)CN1CCCC1
inactive: Potency [1] | Potency [2] | Potency [3]

CN(C)CCN1C(=O)c2ccccc2N(C)c2ccccc21
inactive: Potency [1] | Potency [2] | Potency [3]

CN(Cc1ccc(C(C)(C)C)cc1)Cc1cccc2ccccc12
inactive: Potency [1] | Potency [2] | Potency [3]

CN1CCN(c2c(F)cc3c(=O)c(C(=O)O)cn4c3c2SCC4)CC1
inactive: Potency [1] | Potency [2] | Potency [3]

CCCCCCCCCCCCCCC[C@H](O)[C@@H](N)CO
inactive: Potency [1] | Potency [2] | Potency [3]

CCOc1ccccc1OCCN[C@H](C)Cc1ccc(OC)c(S(N)(=O)=O)c1
inactive: Potency [1] | Potency [2] | Potency [3]

Cc1c(-c2ccccc2)oc2c(C(=O)OCCN3CCCCC3)cccc2c1=O
inactive: Potency [1] | Potency [2] | Potency [3]

Cc1cn([C@H]2C[C@H](F)[C@@H](CO)O2)c(=O)[nH]c1=O
inactive: Potency [1] | Potency [2] | Potency [3]

CCN(CC)CCOC(=O)C(Cc1cccc2ccccc12)CC1CCCO1 (configuration not stated)
inactive: Potency [1] | Potency [2] | Potency [3]

N=C(N)N1CCc2ccccc2C1
inactive: activity change, negative = cytotoxic [1] -9.54% [at 4.84 µM] | activity change, negative = cytotoxic [2] 7.74% [at 4.84 µM] | activity change, negative = cytotoxic [3] 1.21% [at 4.84 µM]

C[N+]1(C)CCC(=C(c2ccccc2)c2ccccc2)CC1
inactive: Potency [1] | Potency [2] | Potency [3]

CC(=O)O[C@H]1C[C@@H]2CC[C@@H]3[C@H](CC[C@@]4(C)[C@H]3C[C@H]([N+]3(C)CCCCC3)[C@@H]4OC(C)=O)[C@@]2(C)C[C@@H]1N1CCCCC1
inactive: Potency [1] | Potency [2] | Potency [3]

O=C(Nc1cccc(C2=NCCN2)c1)Nc1cccc(C2=NCCN2)c1
inactive: Potency [1] | Potency [2] | Potency [3]

OC[C@H]1O[C@@H]2O[C@H]3[C@H](O)[C@@H](O)[C@@H](O[C@H]4[C@H](O)[C@@H](O)[C@@H](O[C@H]5[C@H](O)[C@@H](O)[C@@H](O[C@H]6[C@H](O)[C@@H](O)[C@@H](O[C@H]7[C@H](O)[C@@H](O)[C@@H](O[C@H]8[C@H](O)[C@@H](O)[C@@H](O[C@H]1[C@H](O)[C@H]2O)O[C@@H]8CO)O[C@@H]7CO)O[C@@H]6CO)O[C@@H]5CO)O[C@@H]4CO)O[C@@H]3CO
inactive: Potency [1] | Potency [2] | Potency [3]

O=C(CN1CCN(Cc2ccc3c(c2)OCO3)CC1)N1c2ccccc2Sc2ccccc21
inactive: Potency [1] | Potency [2] | Potency [3]

— PubChem BioAssay (NCATS)
